In PubChem BioAssay (Tox21):
Records with an inconclusive call do not appear. Some structures have more than one record in an assay (separate samples or runs), and their calls can disagree. Activity calls are given as the source filed them. Unless noted, calls come from the whole dose curve; as a rule, active = well fitted curve in the direction sought with a large enough effect in the repeat runs; inconclusive = weak or mixed curves; inactive = no such curve, though single readings can be large; an effect the other way counts as inactive or inconclusive.

Columns and labels:
[1] = A CellTox Green Cytotoxicity Assay to monitor cytotoxicity in HepG2 cells - 8 hour (AID 1224890); note: nearly all actives have a fitted effect of over 45% in size
In short: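 Nonlytic assay: viable cells exclude the dye, so fluorescence scales with cell death. HepG2 at 600 cells/well, compounds added after 5 h, signal read across 40 h.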

[2] = qHTS assay to identify small molecule antagonists of the estrogen receptor alpha (ER-alpha) signaling pathway using the BG1 cell line in the presence of 0.1 nM 17-beta-estradiol - cell viability counter screen (AID 1259241); note: nearly all actives have a fitted effect of over 40% in size
In short: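 The cell line endogenously expresses full-length ER-alpha and carries four EREs driving luciferase. Cells are cultured 5 days hormone-free, treated 22 hr with compounds and 0.1 nM estradiol, then viability is read by fluorescence.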

[3] = qHTS assay to identify small molecule antagonists of the androgen receptor (AR) signaling pathway using the MDA cell line in the presence of 0.5 nM R1881 - cell viability counter screen (AID 1259242); note: nearly all actives have a fitted effect of over 45% in size
In short: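 R1881 at 0.5 nM final stimulated MDA-kb2 cells during 16 hr compound treatment at 37C. Cytotoxicity read: CellTiter-Fluor fluorescence after 30 min.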

[4] = target: Androgen receptor (Homo sapiens) (UniProt P10275); assay: qHTS assay to identify small molecule antagonists of the androgen receptor (AR) signaling pathway using the MDA cell line in the presence of 0.5 nM R1881 (AID 1259243); note: nearly all actives have a fitted effect of over 50% in size
In short: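 We exposed MDA-kb2 cells to compounds under 0.5 nM R1881 stimulation for 16 hr at 37C and quantified MMTV-driven luciferase by luminescence.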

[5] = target: Estrogen receptor (Homo sapiens) (UniProt P03372); assay: qHTS assay to identify small molecule antagonists of the estrogen receptor alpha (ER-alpha) signaling pathway using the BG1 cell line in the presence of 0.1 nM 17-beta-estradiol (AID 1259244); note: nearly all actives have a fitted effect of over 50% in size
In short: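 VM7Luc4E2; 4xERE-luciferase; 0.1 nM E2 final; 22 h co-incubation, 37C; ONE-Glo luminescence after 30 min at room temperature.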

[6] = qHTS assay to identify small molecule HDAC inhibitors (AID 1259364);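 note: wild-type HCT-116 cells with endogenous class I/II HDAC activity; top concentration of the series differs between compounds; nearly all actives have a fitted effect of over 45% in size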
In short: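 Relative class I and II HDAC activity is taken from the luminogenic signal in HCT-116 cells, with compound exposure 2 hr and reagent development 30 min at room temperature.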

[7] = qHTS assay to identify small molecule HDAC inhibitors - cell viability counter screen (AID 1259365); note: series mostly up to about 92 µM; nearly all actives have a fitted effect of over 50% in size
In short: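 Viability readout: CellTiter-Glo luminescence. Wild-type HCT-116 cells, 2hr compound treatment following overnight attachment at 37 C.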

[8] = qHTS assay to identify small molecule agonists of the sonic hedgehog signaling (Shh) pathway - cell viability counter screen (AID 1259366); note: nearly all actives have a fitted effect of over 50% in size
In short: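 Viability measured fluorometrically (CellTiter-Fluor, 1hr, 37C) in 3T3 Gli1-Luc reporter cells after 23hr compound exposure within a 24hr incubation at 37C/5% CO2.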

[9] = qHTS assay to identify small molecule antagonists of the sonic hedgehog signaling (Shh) pathway - cell viability counter screen (AID 1259367); note: nearly all actives have a fitted effect of over 55% in size
In short: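 Seed 3T3 Gli1-Luc cells at 2,000 per well; incubate 4 hr; add compound in DMSO, then conditioned medium; incubate at 37C with 5% CO2; add CellTiter-Fluor after 23 hr; read fluorescence 1 hr later.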

[10] = qHTS assay to identify small molecule agonists of the sonic hedgehog signaling (Shh) pathway (AID 1259368; calls by dose curve;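 note: NIH/3T3-derived 3T3Gli1-Luc cells carrying a stable Gli1-driven firefly luciferase reporter; series mostly up to about 92 µM; nearly all actives have a fitted effect of over 15% in size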)
In short: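 Mouse fibroblast (NIH/3T3) reporter cells with stably integrated Gli1-Luc were treated 24 hr with compound; firefly luciferase luminescence served as the read-out.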

[11] = qHTS assay to identify small molecule antagonists of the sonic hedgehog signaling (Shh) pathway (AID 1259369; calls by dose curve; note: nearly all actives have a fitted effect of over 45% in size)
In short: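 Conditioned medium drives Shh signalling in 3T3Gli1-Luc cells; compounds in DMSO co-applied, 24hr at 37 C, then luciferase luminescence.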

[12] = target: Estrogen receptor beta (Homo sapiens) (UniProt Q92731); assay: qHTS assay to identify small molecule agonists of the estrogen receptor beta (ER-beta) signaling pathway (AID 1259377; active = well fitted activation curve with a large enough effect in the signal ratio in the repeat runs, not every such curve was filed as active; the % refers to the signal ratio)
In short: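 A UAS-controlled beta-lactamase reporter in ER-beta-UAS-bla HEK293T cells reports receptor activation. Compounds act for 16 hr at 37C in 2% charcoal-stripped serum, and a FRET substrate is read by fluorescence after 2 hours.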

[13] = target: Estrogen receptor beta (Homo sapiens) (UniProt Q92731); assay: qHTS assay to identify small molecule antagonists of the estrogen receptor beta (ER-beta) signaling pathway (AID 1259378; active = well fitted inhibition curve with a large enough effect in the signal ratio in the repeat runs, not every such curve was filed as active; the % refers to the signal ratio)
In short: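 ER-beta-UAS-bla HEK293T cells in 2% charcoal-stripped FBS medium treated with compound plus 1nM final 17-beta-estradiol for 16 hr at 37C. Beta-lactamase reporter read by FRET substrate fluorescence after 2 hours at room temperature.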

[14] = qHTS assay to identify small molecule agonists of the androgen receptor (AR) signaling pathway in the presence of an antagonist - cell viability counter screen (AID 1259379);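 note: MDA-kb2 human breast cancer cells carrying an MMTV luciferase reporter; series mostly up to about 92 µM; nearly all actives have a fitted effect of over 25% in size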
In short: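 A CellTiter-Fluor read-out measured viability of MDA-kb2 reporter cells (MMTV promoter with AR and GR response elements). Treatment: nilutamide 3.0uM final with compounds at 15 concentrations, 16 hr, 37C, 0% CO2.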

[15] = qHTS assay to identify small molecule agonists of the estrogen receptor beta (ER-beta) signaling pathway - cell viability counter screen (AID 1259380); note: nearly all actives have a fitted effect of over 30% in size; note: potency is the fitted concentration of half-maximal effect
In short: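 Cells used were ER-beta-UAS-bla HEK293T in medium with 2% charcoal-stripped FBS. They were treated for 16 hr at 37C. Viability came from CellTiter-Glo luminescence.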

[16] = target: Androgen receptor (Homo sapiens) (UniProt P10275); assay: qHTS assay to identify small molecule agonists of the androgen receptor (AR) signaling pathway in the presence of an antagonist (AID 1259381; calls by dose curve; note: nearly all actives have a fitted effect of over 15% in size)
In short: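 Using human MDA-kb2 cells with an MMTV promoter–luciferase construct (AR and GR response elements), agonist activity is scored under 3.0uM nilutamide (final) co-treatment; 16hr incubation, 37C, luminescence readout via ONE-Glo.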

[17] = qHTS assay to identify small molecule antagonists of the estrogen receptor beta (ER-beta) signaling pathway - cell viability counter screen (AID 1259382); note: series mostly up to about 92 µM; nearly all actives have a fitted effect of over 55% in size
In short: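 Agonist-stimulated (1nM E2) ER-beta-UAS-bla HEK293T cells are incubated with library compounds for 16 hr at 37C. Cell viability is then assessed in the reporter-assay wells by adding CellTiter-Glo and reading luminescence after 30 min.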

[18] = target: Estrogen receptor (Homo sapiens) (UniProt P03372); assay: qHTS assay to identify small molecule agonists of the estrogen receptor alpha (ER-alpha) signaling pathway in the presence of an antagonist (AID 1259383; calls by dose curve; note: top concentration of the series differs between compounds; nearly all actives have a fitted effect of over 15% in size)
In short: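 Using VM7Luc4E2 cells seeded 24hr before treatment, antagonist ICI-182,780 (10.0nM final) was added, followed by compounds at 15 concentrations. Plates incubated 22hr; ONE-Glo luminescence quantified reporter activity.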

[19] = qHTS assay to identify small molecule agonists or antagonists of the thyroid stimulating hormone receptor (TSHR) signaling pathway - wild type cell line counter screen (AID 1259384; calls by dose curve)
In short: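 Wild-type Hek293 cells, 800/well, 18 h at 37C, then compound with Ro20-1724 for 30 min RT. cAMP by HTRF (cAMP-d2/anti-cAMP cryptate), 1 h RT, fluorescence read. 15 concentrations, triplicates.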

[20] = qHTS assay to identify small molecule phospholipidosis (PLD) inducers (AID 1259344; active = well fitted curve in the direction sought with a large enough effect; an effect the other way counts as inactive or inconclusive)
In short: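 Quantitative HTS in HepG2: compound plus LipidTOX Red dye for 24 h, paraformaldehyde fixation with Hoechst 33342, widefield high-content imaging; amiodarone as positive and DMSO as negative control.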

Measured: Potency

Androgen receptor (Homo sapiens), sequence (P10275 whole entry, looked up): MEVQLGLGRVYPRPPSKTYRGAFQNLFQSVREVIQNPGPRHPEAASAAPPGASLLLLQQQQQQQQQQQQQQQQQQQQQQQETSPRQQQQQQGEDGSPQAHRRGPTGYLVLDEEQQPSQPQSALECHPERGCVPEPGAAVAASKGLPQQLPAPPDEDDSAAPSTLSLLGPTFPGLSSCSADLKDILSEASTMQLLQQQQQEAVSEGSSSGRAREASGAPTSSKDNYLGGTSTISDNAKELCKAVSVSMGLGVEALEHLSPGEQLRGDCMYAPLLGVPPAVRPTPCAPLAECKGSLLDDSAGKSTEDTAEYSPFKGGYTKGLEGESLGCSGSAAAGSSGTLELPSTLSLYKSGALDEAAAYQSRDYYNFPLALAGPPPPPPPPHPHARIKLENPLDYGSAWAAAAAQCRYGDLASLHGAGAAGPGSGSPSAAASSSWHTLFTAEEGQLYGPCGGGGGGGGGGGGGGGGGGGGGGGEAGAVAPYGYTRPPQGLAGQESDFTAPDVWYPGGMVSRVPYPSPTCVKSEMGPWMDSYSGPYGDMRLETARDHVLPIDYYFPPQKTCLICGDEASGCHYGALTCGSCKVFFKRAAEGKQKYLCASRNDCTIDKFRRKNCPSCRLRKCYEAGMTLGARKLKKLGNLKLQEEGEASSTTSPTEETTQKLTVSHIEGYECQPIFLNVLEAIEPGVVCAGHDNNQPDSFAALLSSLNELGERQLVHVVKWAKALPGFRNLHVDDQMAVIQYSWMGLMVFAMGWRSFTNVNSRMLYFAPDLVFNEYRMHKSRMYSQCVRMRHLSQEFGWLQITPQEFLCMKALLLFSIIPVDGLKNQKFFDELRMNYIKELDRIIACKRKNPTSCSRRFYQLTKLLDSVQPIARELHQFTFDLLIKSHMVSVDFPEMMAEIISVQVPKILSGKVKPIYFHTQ
Estrogen receptor (Homo sapiens), sequence (P03372 whole entry, looked up): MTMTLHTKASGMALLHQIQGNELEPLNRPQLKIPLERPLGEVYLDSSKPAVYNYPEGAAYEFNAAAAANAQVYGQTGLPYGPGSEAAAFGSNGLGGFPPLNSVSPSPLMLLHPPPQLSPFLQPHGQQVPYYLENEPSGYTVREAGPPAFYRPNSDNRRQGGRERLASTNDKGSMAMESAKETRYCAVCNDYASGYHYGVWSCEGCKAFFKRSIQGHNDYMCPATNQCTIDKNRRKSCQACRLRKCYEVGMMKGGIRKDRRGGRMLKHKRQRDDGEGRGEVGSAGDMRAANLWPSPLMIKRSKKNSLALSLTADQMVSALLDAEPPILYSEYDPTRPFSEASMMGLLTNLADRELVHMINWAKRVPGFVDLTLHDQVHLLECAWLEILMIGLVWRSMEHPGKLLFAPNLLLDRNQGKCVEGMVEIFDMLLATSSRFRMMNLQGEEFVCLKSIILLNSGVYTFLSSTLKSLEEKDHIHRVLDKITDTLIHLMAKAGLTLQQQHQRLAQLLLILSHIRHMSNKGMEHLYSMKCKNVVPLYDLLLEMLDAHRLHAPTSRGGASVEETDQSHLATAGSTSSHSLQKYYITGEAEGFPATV
Estrogen receptor beta (Homo sapiens), sequence (Q92731 whole entry, looked up): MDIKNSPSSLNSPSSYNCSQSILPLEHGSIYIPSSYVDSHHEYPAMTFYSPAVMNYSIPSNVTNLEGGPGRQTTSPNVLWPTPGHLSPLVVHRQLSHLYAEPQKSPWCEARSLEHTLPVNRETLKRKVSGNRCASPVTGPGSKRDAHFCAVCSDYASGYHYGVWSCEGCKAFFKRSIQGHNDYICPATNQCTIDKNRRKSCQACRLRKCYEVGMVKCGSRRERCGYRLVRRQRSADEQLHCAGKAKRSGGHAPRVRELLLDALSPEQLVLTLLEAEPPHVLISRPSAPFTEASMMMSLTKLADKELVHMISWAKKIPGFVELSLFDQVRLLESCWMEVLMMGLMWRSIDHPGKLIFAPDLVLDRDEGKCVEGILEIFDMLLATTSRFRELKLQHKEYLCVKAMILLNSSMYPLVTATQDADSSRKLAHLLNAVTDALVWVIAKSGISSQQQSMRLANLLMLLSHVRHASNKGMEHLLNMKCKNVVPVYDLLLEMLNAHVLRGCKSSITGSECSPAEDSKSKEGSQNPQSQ

C=CC(=O)OCCCCCC(C)C
not listed: [20]
inactive: all other assays above

CCOc1ccc(N)cc1
not listed: [4] | [7] | [16] | [20]
inactive: all other assays above

CNC(=O)O/N=C/C(C)(C)S(C)(=O)=O
not listed: [19] | [20]
inactive: all other assays above

Oc1c(Br)cc(Br)cc1Br
21.7 µM (active) and inactive: [15]
not listed: [4] | [13] | [16]
inactive: all other assays above

Nc1cccc(Cl)c1
not listed: [4] | [16] | [20]
inactive: all other assays above

OC[C@@H](O)[C@H]1O[C@@H]2O[C@H](C(Cl)(Cl)Cl)O[C@@H]2[C@H]1O
not listed: [4] | [16]
inactive: all other assays above

CN(C)C(=O)Cl
not listed: [4] | [12] | [13] | [16] | [20]
inactive: all other assays above

CC(C)(C)C(=O)CCl
not listed: [20]
inactive: all other assays above

Cc1cc(Cl)ccc1OC(C)C(=O)O (stereo not given)
not listed: [4] | [7] | [16] | [19] | [20]
inactive: all other assays above

CNC(=O)O/N=C/C(C)(C)SC
not listed: [4] | [7] | [12] | [13] | [16] | [20]
inactive: all other assays above

Cc1cccc(N)c1
not listed: [4] | [7] | [12] | [13] | [16] | [19] | [20]
inactive: all other assays above

Nc1ccc([As](=O)(O)O)cc1
not listed: [4] | [16]
inactive: all other assays above

CCNc1nc(Cl)nc(NC(C)C)n1
not listed: [4] | [7] | [11] | [16] | [20]
inactive: all other assays above

CCSC(=O)N1CCCCCC1
not listed: [4] | [7] | [16] | [20]
inactive: all other assays above
